Screening data deposited in PubChem by National Center for Advancing Translational Sciences (NCATS).
Pf Dd2 growth: inhibitors of Plasmodium falciparum Dd2 growth. P. falciparum Dd2 growth, SYBR Green, 72 h. hit rate 4.3% among 120,000. Potency, µM (top dose mostly 28.9 µM), for inactives: at the highest dose activity, negative = inhibition, usual class: inhibitors; active means well fitted inhibition curve with a large enough effect;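 further: plate controls were DMSO vehicle for no effect and reference drug for full effect; nearly all actives have a fitted effect of over 65% in size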
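Readout: SYBR Green fluorescence, 485 nm excitation, 535 nm emission, after ~16 h lysis at 37C. Before that, Dd2-infected red cells (2.5% hematocrit) grew 72 h with compound, 29 uM top final concentration.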
Starred values were filed as active, the others as inactive; i = inactive; ! = a repeat was not active; [ ] = another dose, or the depositor's remark. This is one part of a sample in which hits are shown more often than they occur. Potency means the concentration at half of the fitted maximal effect.

SMILES	Pf Dd2 growth
Cc1cc(C(=O)N[C@H]2[C@H](O)[C@H](O)C[C@@H]2c2ccc(N3CCOCC3)nc2)nn1C	-2%[44.1 µM]
Cc1cc(C(=O)N2CC[C@H](NC(=O)c3snnc3C)C[C@H]2C(=O)N[C@@H](Cc2cccs2)C(N)=O)n(C)n1	-14%
COc1ccccc1OCC(=O)NCC1CCCN(Cc2ccc(C3CCCC3)s2)C1 (stereo not given)	i
CCCCOc1ccc(C2C(C(=O)Nc3ccccc3OC)=C(C)Nc3nnnn32)cc1OC (stereo not given)	i
COc1ccc(-c2[nH]nc3ncc(C(=O)N4CC(O)C4)nc23)c(C)c1	-3%[44.1 µM]
CCCN1CCc2[nH]cnc2C12CCN(C(=O)CC1C=CS(=O)(=O)C1)CC2 (stereo not given)	22%
COc1ccc(Cl)cc1NC(=O)Cn1c(N2CCCCC2)nc(C)c(C)c1=O	-14%
Cc1cnc(-c2cccnc2)n1CC1CCN(C(=O)Cc2ccccc2)CC1	-16%
Cc1noc(C)c1S(=O)(=O)NCCc1noc(-c2ccccc2)n1	-4%
Cc1ccc(S(=O)(=O)c2nnn3c2nc(N2CCCC2)c2sccc23)cc1C	-5%
COCCCNC(=O)CN1C(=O)COc2ccc(C(=O)COc3cccc(OC)c3)cc21	i
CCc1noc(-c2cn(C3CCN(C(=O)c4ccc(C)c(C)c4)CC3)nn2)n1	i
COc1cccc(CNC(=O)C2Cn3cccc3C(=O)N2Cc2ccccc2)c1 (stereo not given)	-18%
CC(=O)N1CCC2(CC1)OC(=O)N(Cc1ccccc1F)C2(C)c1ccccc1 (stereo not given)	i
CCC(C)NC(=O)CCSc1nc(-c2ccc(OC)cc2)cc(C(F)(F)F)n1 (stereo not given)	11µM*
Cc1ncc(CO)c(CN2CCCC23Cc2ccccc2CNC3=O)c1O (stereo not given)	0%
COc1ccc(-c2nc3ccccc3s2)cc1NC(=O)COc1ccc(C)cc1	10%
Cc1ccc(CCNC(=O)C2CC(=O)N(CCc3ccccc3)C2)cc1 (stereo not given)	5%
COc1ccc(-n2nc(C(=O)NCCc3ccc(OC)c(OC)c3)c3c4ccccc4n(C)c3c2=O)cc1Cl	2µM*
CC(C)CCNC(=O)C1c2ccccc2C(=O)N(Cc2ccccc2)C12CCCC2 (stereo not given)	-16%
Cc1ccc(C2Cn3nnc(C(=O)N4CCN(C(=O)c5cc(Cl)ccc5F)CC4)c3CO2)cc1 (stereo not given)	-28%
CC(C)c1ccc(-n2cc(CN3CCN(C(=O)N(C)C)CC3)cn2)cc1	i
CCOc1ccc(C(=O)N2CCC[C@H]2c2nc(-c3ccc(OC)c(OC)c3)no2)cc1	i
Cc1ccccc1OCC(=O)Nc1ccc(-c2nc3ccccc3o2)cc1	i
CC(=O)Nc1cccc(-c2cc(C3=CCOCC3)c3cncn3c2)c1	i
SMILES	Pf Dd2 growth
O=C1Cc2c(-c3ccccc3)n[nH]c2CN1CCOc1ccccc1	-21%[44.1 µM]
COc1ccc(C(=O)N2CCn3c(nnc3C3CCCNC3)C2)cc1 (stereo not given)	25%
COCC1CN(C(C)=O)CC12CCN(Cc1ccc3[nH]ccc3c1)CC2 (stereo not given)	9%
COc1ccc(CNC(=O)NCC23CCCC=C2NC(=O)CC3)cc1 (stereo not given)	2%
COc1ccc(C(=O)N2CCC[C@H]2c2nc(-c3ccc(F)cc3)no2)c(OC)c1	i
NCc1cccc(-c2ccccc2F)c1	11µM*
Cc1ccc(-c2cn3c(n2)sc2cc(C(=O)NCCCc4ccccc4)ccc23)c(C)c1	5µM*
CNC(=O)N1CCC(C2CCN(C(=O)Cc3cccs3)C2)CC1 (stereo not given)	31%
COc1ccc(Nc2nnc(-c3ccc(C)c(S(=O)(=O)N4CCN(C)CC4)c3)c3ccccc23)cc1	8.9µM*
COc1cccc(CNC(=O)[C@@H]2C[C@@H](O)CN2C2CCN(C(=O)c3cccs3)CC2)c1	8.9µM*
Cc1ccc(NC(=O)CN2C(=O)NC3(CCC(C)CC3)C2=O)cc1Cl (stereo not given)	-5%
COc1ccc(C2Cn3nnc(C(=O)N4CCC(C(=O)NC5CCCCCCC5)CC4)c3CO2)cc1 (stereo not given)	-17%
CCC(C)(C)C(=O)N1C[C@@H](CO)[C@H](c2ccncc2)C1	11%
COc1ccc(-n2nc3ccc(NC(=O)c4cccc(OCCC(C)C)c4)cc3n2)cc1	i
O=C(Cc1ccccc1)NCC1CN(Cc2ccncc2Cl)CC12CN(c1ccccc1)C2 (stereo not given)	11µM*
Cc1ccc(CN2CCC(Cc3nc(-c4cccnc4)n[nH]3)C2)cc1C (stereo not given)	i
CCOC(=O)C1=CN(CC(=O)Nc2ccc(OCC)cc2)S(=O)(=O)N=C1C	i
CCOCCOC1CCN(C(=O)C2(S(=O)(=O)c3ccc(Cl)cc3)CC2)CC1	i
COc1ccc(-c2ccnc(-c3nnc(C)n3Cc3cccnc3)c2)cc1OC	i
CCOc1ccccc1CN1CCN(C(=O)CC2CCOCC2)CC1	-18%
COc1ccc(NC(=O)Cn2c(=O)n(-c3ccccc3)c(=O)c3c4c(sc32)CCCC4)c(OC)c1	26%
CN1C(=O)C(c2ccccc2)CC12CCN(C(=O)c1ccoc1)CC2 (stereo not given)	-14%
c1ccc(-c2noc(CCNC3CCC4(CCNCC4)CC3)n2)nc1	-2%
C[C@@H]1C(=O)O[C@H]2[C@H]1CC[C@@]1(C)Cc3sc(NC(=O)c4c(Cl)cccc4Cl)nc3[C@@H](C)[C@H]21	i
Cc1ccc(Cn2c(C3CCN(C(=O)c4ccc(C)cc4)CC3)n[nH]c2=O)cc1	-24%
SMILES	Pf Dd2 growth
COc1ccccc1CNC(=O)c1ccc(Cn2c(SCc3ccccc3)nc3cccnc32)cc1	8.9µM*
O=C(Cn1c2ncccc2c(=O)n1-c1ccccc1)Nc1ccc(Cl)cc1C(F)(F)F	8%
Cc1oc(C(O)c2cccc(O)c2)nc1C(=O)Nc1ccc(N2CCOCC2)cc1 (stereo not given)	i
COCCn1ncc(N2CCCC(CC(=O)O)C2)cc1=O (stereo not given)	44%
N#Cc1ccc(CN2CCC3(CC2)COc2ccccc2C(=O)N3)cc1	2.5µM*
CN(C)CC(=O)N1Cc2ccccc2CC2(CCCN(CC3CCNCC3)C2)C1 (stereo not given)	20%
Cc1noc(C2CCCCN2C(=O)c2ccoc2)n1 (stereo not given)	-6%
COC(=O)[C@@H]1Cc2c([nH]c3ccccc23)[C@H]2C[C@H](NCCNC(C)=O)C[C@@H](c3ccc(C(F)(F)F)cc3)N21	-1%
COc1cc(CNCc2cnn(C)c2C)ccc1OCC(O)CN1CCSCC1 (stereo not given)	-12%
O=C(CCn1cnc2ccccc21)N1CCn2nc(Cc3ccccc3)cc2C1	-15%
O=C(c1ccncc1)N1CCCC(c2nnc3n2CCNC3)C1 (stereo not given)	3%
COc1cccc(CN2Cc3cc(NC(=O)Cc4ccccc4)ccc3OCC2=O)c1	-13%
CCC(=O)N1CCc2cc(Br)cc(S(=O)(=O)NCCc3cccc(C)c3)c21	-17%
CNC(=O)C1(N2CCC[C@H]2C(=O)N2CCC(C)CC2)COC1	-6%[44.1 µM]
COc1cc(NC(=O)CC[C@H]2NC(=O)c3ccccc3NC2=O)ccc1-n1nc(C)cc1C	-7%
Cc1ccc(C2=NC3(CCN(C(=O)Cc4ccccc4Cl)CC3)ON2)cc1	11µM*
CC(C)c1cccc(-c2cc(NCc3ccccn3)nc3[nH]ccc23)n1	8.9µM*
COC(=O)CNC(=O)C1c2ccccc2C(=O)N(Cc2ccccc2)C12CCCC2 (stereo not given)	-4%
Cc1ccc(C2Cn3nnc(C(=O)N4CCC(C(=O)Nc5cc(F)cc(F)c5)CC4)c3CO2)cc1 (stereo not given)	i
